Laboratory results: PubChem BioAssay (EPA / NIEHS)
A structure can be active in one record and inactive in another. Activity calls are given as the source filed them. How the source made its calls: active means hit-call score of the fitted dose curve at least 0.9, where 1 is the maximum; inactive means score below 0.9.

Assay: BSK_SAg_SRB: Viability Assessment in the BioMAP Diversity Plus: SAg Assay (AID 2283096);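 further: cells read one day after compound addition; hits may be either gain or loss of signal compared with DMSO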
Details: primary human HUVEC with PBMC
Experimental: BSK_SAg is a cell-based, multiplexed-readout assay that uses umbilical vein endothelium and peripheral blood mononuclear cells, a human vascular primary cell co-culture, with measurements taken at 24 hours after chemical dosing in a 96-well plate.BSK_SAg_SRB is an assay component measured in the BSK_SAg assay. It measures protein content, a form of viability reporter, as detected with absorbance signals by Sulforhodamine staining technology.Data from the assay component BSK_SAg_SRB was analyzed into 1 assay endpoint. This assay endpoint, BSK_SAg_SRB, was analyzed with bidirectional fitting relative to DMSO as the negative control and baseline of activity. Using a type of viability reporter, gain or loss-of-signal activity can be used to understand changes in the signaling. Furthermore, this assay endpoint can be referred to as a primary readout, because this assay has produced multiple assay endpoints where this one serves a signaling function. To generalize the intended target to other relatable targets, this assay endpoint is annotated to the cell morphology intended target family, where the subfamily is cell conformation.
The levels of cell surface (or secreted, indicated by the prefix "s") biomarker endpoints were measured by ELISA. Overt cytotoxicity to cells in confluent adherent cultures (all systems other than the BT system) was assessed by measuring total protein levels using sulforhodamine B (SRB) staining in parallel cultures at the time of biomarker measurements, indicated as SRB endpoints. For proliferation assays for adherent cell types, individual cell types are cultured at sub-confluence and relative cell numbers quantified by SRB staining at time points optimized for each system (48 h: 3C and CASM3C systems; 72 h: BT and HDF3CGF systems; 96 h: SAg system). SRB was performed by staining cells with 0.1% SRB after fixation with 10% TCA and reading wells at 560 nm.Viability and proliferation of PBMC (T cells) was quantified by Alamar Blue reduction for the SAg and BT systems. For PBMC viability (referred to as PBMC Cytotoxicity within the assay endpoint names), cells were plated (75,000/well in a 96-well plate) and then chemical samples added for 1 h before addition of activators, SEB and TSST-1 (20 ng/mL final concentration each). Cells were incubated for 90 h. Then, Alamar Blue (20 uL/well) (Invitrogen, Cat DAL1100) was added for 6 h, and the plates were read with a fluorescence microplate reader at 546/580 nm (excitation/emission). For PBMC proliferation, cells were plated and activated as above but incubated for only 16 h prior to addition of Alamar Blue. Plates were read after 6 h.

Row | SMILES | outcome | AC50
1 | CCOP(=S)(OCC)Oc1nc(Cl)c(Cl)cc1Cl | inactive | –
2 | CCOP(=S)(OCC)SCCS(=O)(=O)CC | inactive | –
3 | O=C(O)C(F)(F)C(F)(F)C(F)(F)C(F)(F)C(F)(F)C(F)(F)C(F)(F)C(F)(F)C(F)(F)C(F)(F)F | inactive | 29.4 µM (active)
4 | CC(C)(OO)c1ccccc1 | inactive | –
5 | CCNc1nc(NC(C)(C)C)nc(SC)n1 | inactive | –
6 | Nc1ccc(-c2ccc(N)c(Cl)c2)cc1Cl | – | 8.93 µM (active)
7 | CCSC(C)CC1CC(=O)C(C(CC)=NOC/C=C/Cl)=C(O)C1 (stereo not given) | inactive | –
8 | CCOP(=S)(OCC)SCSP(=S)(OCC)OCC | inactive | –
9 | ClC1(Cl)C2(Cl)C3(Cl)C4(Cl)C(Cl)(Cl)C5(Cl)C3(Cl)C1(Cl)C5(Cl)C24Cl (stereo not given) | inactive | –
10 | Nc1ncc([N+](=O)[O-])s1 | inactive | –
11 | COP(=S)(OC)Oc1cc(Cl)c(Cl)cc1Cl | inactive | –
12 | CC(C)CCCCCCOC(=O)c1ccccc1C(=O)OCCCCCCC(C)C | – | 0.206 µM (active)
13 | O=[N+]([O-])c1ccc2c3c(cccc13)CC2 | inactive | –
14 | ClCC(Cl)CCl | inactive | –
15 | O=S(=O)(c1ccc(Cl)cc1)c1ccc(Cl)cc1 | inactive | –
16 | BrCCBr | inactive | –
17 | OCc1ccco1 | inactive | –
18 | C=C(C)C(=O)[O][Sn]([CH2]CCC)([CH2]CCC)[CH2]CCC | – | 0.148 µM (active)
19 | COC[C@H](C)N(C(=O)CCl)c1c(C)csc1C | inactive | –
20 | CC(=O)OC(c1ccccc1)C(Cl)(Cl)Cl (stereo not given) | inactive | –

Row | SMILES | outcome | AC50
21 | COP(=S)(OC)Oc1ccc(Sc2ccc(OP(=S)(OC)OC)cc2)cc1 | inactive | –
22 | COC(=O)Cc1ccccc1 | inactive | –
23 | CC(C)(c1ccccc1)c1ccc(O)c(C(C)(C)c2ccccc2)c1 | – | 13 µM (active)
24 | O=C(O)C(Cl)(Cl)Cl | inactive | –
25 | CC(=O)[O][Hg][c]1ccccc1 | – | 1.63 µM (active)
26 | CCN1CCC2(CC1)COc1cc3c(cc12)N(C(=O)c1ccc(-c2ccc(-c4nnc(C)o4)cc2C)cc1)CC3 | – | 12.7 µM (active)
27 | ClC1=C(Cl)[C@]2(Cl)[C@H]3[C@H]([C@H]4C=C[C@H]3C4)[C@@]1(Cl)C2(Cl)Cl | – | 5.42 µM (active)
28 | Oc1cccc2cccnc12 | inactive | –
29 | Nc1cccc2ccccc12 | inactive | –
30 | COc1cc(-c2ccc(N)c(OC)c2)ccc1N | inactive | –
31 | CCC(=O)C(CC(C)N(C)C)(c1ccccc1)c1ccccc1 (stereo not given) | inactive | –
32 | C[C@@H]1C[C@@H]([C@H](O)CC2CC(=O)NC(=O)C2)C(=O)[C@@H](C)C1 | – | 7.07 µM (active)
33 | NC(=S)Nc1ccccc1 | inactive | –
34 | COC(=O)c1sccc1S(=O)(=O)NC(=O)Nc1nc(C)nc(OC)n1 | inactive | –
35 | O=C1C2(Cl)C3(Cl)C4(Cl)C(Cl)(Cl)C5(Cl)C3(Cl)C1(Cl)C5(Cl)C24Cl (stereo not given) | – | 6.17 µM (active)
36 | C[C@]12CCC(=O)C[C@@H]1CC[C@@H]1[C@@H]2CC[C@]2(C)[C@@H](O)CC[C@@H]12 | – | 25.7 µM (active)
37 | CC(=O)C(Cl)C(=O)N(C)C (stereo not given) | inactive | –
38 | Cn1sc(Cl)cc1=O | inactive | –
39 | CCOP(=S)(OCC)Oc1ccc(S(C)=O)cc1 (stereo not given) | inactive | –
